Source: PubChem (several laboratories)
RecA splice inh = Mtb RecA intein splicing inhibition. P9WHJ3. cell-free RecA intein splicing, fluorescence. inhibition, % (no concentration beside the values). 0.75% of 290,000 active. AID 2221; in the data active means inhibition above about 30%;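 further: 0% = vehicle wells and 100% = reference inhibitor control wells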
Rv3671c inh = inhibitors of M. tuberculosis serine protease Rv3671c | P9WHR9 | inhibition, % at 5.96 µM | 0.048% of 320,000 active | AID 2606; in the data active means inhibition above about 38%;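 further: extracellular domain of Rv3671c used as enzyme; 0% = enzyme with DMSO and 100% = no enzyme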
Target sequence (P9WHR9 whole entry, looked up, the tested form may be a part): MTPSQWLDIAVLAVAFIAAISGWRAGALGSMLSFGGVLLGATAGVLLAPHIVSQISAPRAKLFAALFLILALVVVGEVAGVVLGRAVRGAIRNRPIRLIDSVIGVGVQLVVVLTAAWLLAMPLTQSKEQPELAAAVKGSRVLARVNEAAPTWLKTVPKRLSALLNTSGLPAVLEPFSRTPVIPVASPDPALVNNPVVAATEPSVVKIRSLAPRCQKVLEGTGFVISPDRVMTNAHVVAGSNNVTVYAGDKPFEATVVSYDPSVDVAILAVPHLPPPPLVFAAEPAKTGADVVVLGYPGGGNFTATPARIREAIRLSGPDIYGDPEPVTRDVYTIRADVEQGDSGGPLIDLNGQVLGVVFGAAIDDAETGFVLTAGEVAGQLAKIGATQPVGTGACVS
BioA inh = blocks M. tuberculosis BioA enzyme activity; purified M. tuberculosis BioA enzyme, plate reader; inhibition, % at 9.99 µM; 0.096% of 360,000 active; in the data active means inhibition above about 40%
Mtb UGM inh = Mtb UDP-galactopyranose mutase inhibition; P9WIQ1; purified UGM, fluorescence polarization probe displacement; inhibition, % at 10 µM; 0.06% of 320,000 active; AID 504406; in the data active means inhibition above about 10%, passing the limit was not always enough
Y pestis TopoI = blocks Yersinia pestis topoisomerase I activity. Y. pestis Topo-I cleavage product accumulation, plate reader. activity, % at 10 µM. 0.064% of 360,000 active; in the data active means activity above about 50%, passing the limit was not always enough
FadD28 FP inh = blocks FadD28 binding to the bisubstrate probe; fluorescence polarization; inhibition, % at 12.5 µM; 0.22% of 360,000 active; in the data active means inhibition above about 8.5%, passing the limit was not always enough
GFP chromo cs = counter-screen: blocks GFP chromophore formation; cell-free GFP chromophore formation, fluorescence; 83% of 2,100 active; EC50, µM; shares compounds with RecA splice inh; AID 434968; call rule not given here
Starred values were filed as active, the others as inactive; x = not tested or not shown. This is a sample that favours compounds with a hit; in the whole collection about 0.82% have one here.

SMILES | RecA splice inh | Rv3671c inh | BioA inh | Mtb UGM inh | Y pestis TopoI | FadD28 FP inh | GFP chromo cs
CCCCCCCCCCOC(=O)Cn1c(COc2ccc(OC)cc2)[n+](C)c2ccccc21 | 42* | -8 | 18 | 1 | -14 | -27 | 11*
O=C1C(Cl)=C(N2CCCCC2)C(=O)N1c1ccccc1 | 41* | -11 | -3 | 2 | 10 | -4 | 8.8*
C=CCSc1nnc(NC(=O)c2nc(SCC)ncc2Cl)s1 | 1 | -2 | x | 4 | -5 | 0 | x
CCOC(=O)c1c(NC(=O)/C=C/C(=O)O)sc(C)c1-c1ccc(C)c(C)c1 | 78* | -4 | x | 1 | 18 | -14 | 14*
CCCCCCN(C(=O)CCl)c1ccccc1 | 54* | 2 | -1 | 1 | 5 | -3 | 19*
O=C(N/N=C/c1cc(Cl)cc([N+](=O)[O-])c1O)c1ccccc1NS(=O)(=O)c1cccs1 | 33* | 0 | 4 | 3 | -1 | 2 | >38
COc1ccc(C(=O)CNc2ccccc2Br)cc1 | 2 | -4 | -2 | 0 | 1 | -1 | x
COc1ccc(N(Cc2cc(=O)[nH]c3ccccc23)C(=O)CCl)cc1 | x | 7 | 0 | -1 | 5 | -1 | 15*
Cc1ccc(-c2onc3ccc(C(=O)/C=C/N(C)C)cc23)cc1 | 0 | -18 | -3 | 1 | -2 | -3 | x
C[C@@H]1CC=C[C@H]2[C@H]1C(=O)N(Cc1ccccc1)[C@H]2c1ccc(C(F)(F)F)cc1 | 37* | -3 | -2 | -1 | 35 | -3 | >38
Oc1ccc(/C=N/Nc2ccc(C(F)(F)F)cn2)c(O)c1 | 42* | 19 | x | 1 | -15 | 2 | >38
COc1ccc(N(C)C(=O)c2cc3c(s2)-c2c(C)cccc2OC3)c(OC)c1 | 33* | -14 | -1 | -3 | 6 | -1 | >38
COc1cccc(S(=O)(=O)N(C)C[C@@H]2Oc3ncc(C#Cc4ccc(F)cc4)cc3C(=O)N([C@H](C)CO)C[C@@H]2C)c1 | x | x | -1 | x | x | x | x
CN(C)CC(=O)Nc1ccc2c(c1)[C@H]1C[C@@H](CC(=O)NCc3ccc4c(c3)OCO4)O[C@H](CO)[C@H]1O2 | x | x | 0 | x | x | x | x
O=C(c1c[nH]c(C(=O)C(Cl)(Cl)Cl)c1)c1ccc(F)cc1Cl | 54* | -11 | x | -2 | 10 | 1 | 23*
O=C(Cc1ccccn1)NCC[C@@H]1CC[C@H](NC(=O)CN2CCOCC2)[C@H](CO)O1 | x | x | 1 | x | x | x | x
CC1=NN(c2ccccc2)C(=O)C1/C=C1\C(=O)NC(=O)N(c2cc(C)cc(C)c2)C1=O (centres undefined) | 16 | -109 | 5 | 2 | 4 | 1 | x
Cc1ccc2nc(/C(C#N)=C\c3ccc([N+](=O)[O-])o3)[nH]c2c1 | 34* | -16 | -1 | 1 | -6 | -2 | 8.4*
O=C(NCc1ccc2c(c1)OCO2)c1nc(S(=O)(=O)Cc2ccccc2)ncc1Cl | 53* | -3 | -2 | -2 | 9 | -2 | 14*
O=C(Cc1ccccn1)NCC[C@@H]1CC[C@H](NS(=O)(=O)c2ccc(Cl)cc2)[C@H](CO)O1 | x | x | 2 | x | x | x | x
CC(C)Cn1c(N)c(S(=O)(=O)c2cccs2)c2nc3ccccc3nc21 | 47* | x | 0 | x | 2 | 0 | 29*
Cc1ccccc1NC(=O)CSc1n[nH]c(-c2ccccn2)n1 | 0 | -8 | -1 | 0 | 3 | -3 | x
COc1ccc(NC(=O)Nc2ccc(O)c3ccccc23)cc1 | 67* | -87 | x | 4 | x | x | 4.3*
O=C1c2[nH]nc(-c3ccccc3O)c2C(c2cccc(Cl)c2)N1Cc1ccco1 (centres undefined) | 34* | -23 | 1 | -1 | 11 | -6 | >38
O=c1[nH]c(Nc2ccc(F)cc2)cc2ccccc12 | 65* | -130 | 0 | 0 | -5 | -2 | 1.6*
C[C@H]1CN([C@@H](C)CO)C(=O)c2cccc(N(C)C)c2O[C@H]1CN(C)C(=O)NC1CCCCC1 | x | x | -1 | x | x | x | x
CC1=NN(C)C(=O)C1Cc1c(F)cccc1Cl (centres undefined) | 80* | 7 | x | 0 | 3 | -2 | 17*
CCOC(=O)N1CCC2(CC1)C(C#N)=C(N)Oc1n[nH]c(C)c12 | 80* | -4 | -1 | 2 | -3 | -3 | 13*
C[C@H]1CN([C@@H](C)CO)C(=O)Cc2cc(NC(=O)C3CCCCC3)ccc2O[C@@H]1CN(C)Cc1ccc(C(F)(F)F)cc1 | x | x | -1 | x | x | x | x
